The text below walks through data of PMC7862700, “An all-to-all approach to the identification of sequence-specific readers for epigenetic DNA modifications on cytosine”.

What all share (assay): DAPPL (digital affinity profiling via proximity ligation, sequencing); 10 mM Tris-HCl pH 7.5, 50 mM NaCl, 1 mM DTT, 4% glycerol, room temperature, 30 min; GST-TFs on glutathione beads, 16-mer random dsDNA library, 0.1% formaldehyde crosslink after washing; high values mean tight binding
Common to all, as to conditions: protein: recombinant; tags: N-terminal GST; dsDNA, one strand shown

One assay addresses T1, FLI1 (Homo sapiens, UniProt Q01543 1-452).
T1 sequence: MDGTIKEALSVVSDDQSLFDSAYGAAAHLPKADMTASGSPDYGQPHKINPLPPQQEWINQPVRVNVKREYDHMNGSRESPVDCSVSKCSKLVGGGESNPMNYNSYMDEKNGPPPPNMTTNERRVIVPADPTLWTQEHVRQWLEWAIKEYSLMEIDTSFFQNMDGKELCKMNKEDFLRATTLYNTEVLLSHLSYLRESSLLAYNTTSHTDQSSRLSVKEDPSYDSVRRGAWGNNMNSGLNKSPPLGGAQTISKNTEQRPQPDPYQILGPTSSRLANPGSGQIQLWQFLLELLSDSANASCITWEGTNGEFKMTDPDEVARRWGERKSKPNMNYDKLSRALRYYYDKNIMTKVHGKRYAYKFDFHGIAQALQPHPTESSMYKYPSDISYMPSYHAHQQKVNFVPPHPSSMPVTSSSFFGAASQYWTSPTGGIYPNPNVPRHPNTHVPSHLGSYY
In a few lines: (§1)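 Binding signal is each hexamer's read frequency for a factor divided by its frequency in the tag-only sample. The factors were GST-fused human transcription factors from yeast, captured on glutathione beads, DNA-barcoded and pooled with that sample. Pools were incubated with 200 nmole of a random double-stranded 16-mer DNA library in Tris/NaCl/DTT/glycerol buffer at room temperature for 30 min, then washed, crosslinked with 0.1% formaldehyde, proximity-ligated with BsaI/T4 ligase (1 h, 37 °C), PCR-amplified and sequenced on an Illumina NextSeq500.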

The next assay concerns the target T2, ELK1 (Homo sapiens, UniProt P19419 1-428).
T2 sequence: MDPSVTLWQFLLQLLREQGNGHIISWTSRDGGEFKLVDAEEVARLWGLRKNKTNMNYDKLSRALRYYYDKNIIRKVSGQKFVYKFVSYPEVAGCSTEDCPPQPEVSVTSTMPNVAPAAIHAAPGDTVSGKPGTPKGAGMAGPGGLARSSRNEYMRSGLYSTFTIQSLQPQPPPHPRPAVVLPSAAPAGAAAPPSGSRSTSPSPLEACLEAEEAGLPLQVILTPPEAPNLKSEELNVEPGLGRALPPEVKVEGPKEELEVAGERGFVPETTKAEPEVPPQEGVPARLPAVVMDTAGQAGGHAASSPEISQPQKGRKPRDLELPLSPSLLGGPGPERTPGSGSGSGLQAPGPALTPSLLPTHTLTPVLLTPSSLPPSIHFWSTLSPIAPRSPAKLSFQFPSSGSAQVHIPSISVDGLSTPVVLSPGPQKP
In a few lines:
as §1

For a further assay, the target named is T3, GABPA (Homo sapiens, UniProt Q06546 1-454).
T3 sequence: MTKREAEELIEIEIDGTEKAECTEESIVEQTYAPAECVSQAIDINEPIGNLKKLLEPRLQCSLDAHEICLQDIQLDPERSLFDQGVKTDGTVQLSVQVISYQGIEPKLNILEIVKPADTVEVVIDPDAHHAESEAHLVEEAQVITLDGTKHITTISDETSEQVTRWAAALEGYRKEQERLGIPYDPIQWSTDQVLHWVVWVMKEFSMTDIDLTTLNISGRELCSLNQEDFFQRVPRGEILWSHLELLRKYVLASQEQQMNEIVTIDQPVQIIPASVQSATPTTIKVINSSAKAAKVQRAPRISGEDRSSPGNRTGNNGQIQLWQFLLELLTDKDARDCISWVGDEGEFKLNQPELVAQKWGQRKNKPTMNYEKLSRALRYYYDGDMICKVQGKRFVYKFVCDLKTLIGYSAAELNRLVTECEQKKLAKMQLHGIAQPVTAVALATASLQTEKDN
In a few lines:
as §1

Another assay has as its target T4, ERG (Homo sapiens, UniProt P11308 1-479).
T4 sequence: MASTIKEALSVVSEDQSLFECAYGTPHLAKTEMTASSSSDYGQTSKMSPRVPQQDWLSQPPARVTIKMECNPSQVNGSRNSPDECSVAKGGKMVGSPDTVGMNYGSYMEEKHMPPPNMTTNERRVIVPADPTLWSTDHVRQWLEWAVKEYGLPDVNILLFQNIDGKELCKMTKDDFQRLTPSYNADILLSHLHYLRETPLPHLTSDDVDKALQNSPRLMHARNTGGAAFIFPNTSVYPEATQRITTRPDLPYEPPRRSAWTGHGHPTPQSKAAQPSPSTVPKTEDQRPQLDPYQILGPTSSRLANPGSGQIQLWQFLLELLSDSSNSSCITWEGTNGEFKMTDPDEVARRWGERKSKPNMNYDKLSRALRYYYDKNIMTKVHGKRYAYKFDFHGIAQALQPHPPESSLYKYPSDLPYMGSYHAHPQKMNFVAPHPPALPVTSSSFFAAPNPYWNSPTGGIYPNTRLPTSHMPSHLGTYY
In a few lines:
as §1

The target of another assay is ELF1 (Homo sapiens, UniProt P32519 1-619). In a few lines: as §1
Chain of ELF1 (P32519 whole entry): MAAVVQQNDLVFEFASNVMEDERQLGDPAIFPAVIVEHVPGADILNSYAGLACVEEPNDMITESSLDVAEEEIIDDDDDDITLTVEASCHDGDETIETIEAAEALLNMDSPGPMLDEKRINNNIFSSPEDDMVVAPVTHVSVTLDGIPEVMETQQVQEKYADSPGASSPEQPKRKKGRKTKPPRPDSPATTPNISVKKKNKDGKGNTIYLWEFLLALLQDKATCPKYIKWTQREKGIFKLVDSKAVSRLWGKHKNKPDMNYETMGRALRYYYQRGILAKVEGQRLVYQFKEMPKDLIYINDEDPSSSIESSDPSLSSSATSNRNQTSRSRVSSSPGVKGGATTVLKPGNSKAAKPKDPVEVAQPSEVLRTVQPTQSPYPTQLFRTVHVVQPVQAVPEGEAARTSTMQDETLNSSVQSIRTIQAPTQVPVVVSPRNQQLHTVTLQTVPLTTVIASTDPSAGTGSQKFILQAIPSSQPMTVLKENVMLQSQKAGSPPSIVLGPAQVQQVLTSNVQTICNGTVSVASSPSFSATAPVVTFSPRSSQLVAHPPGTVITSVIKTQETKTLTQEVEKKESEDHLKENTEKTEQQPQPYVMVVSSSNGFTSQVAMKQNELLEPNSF
For the next assay, the target named is T5, EHF (Homo sapiens, UniProt Q9NZC4 1-300).
T5 sequence: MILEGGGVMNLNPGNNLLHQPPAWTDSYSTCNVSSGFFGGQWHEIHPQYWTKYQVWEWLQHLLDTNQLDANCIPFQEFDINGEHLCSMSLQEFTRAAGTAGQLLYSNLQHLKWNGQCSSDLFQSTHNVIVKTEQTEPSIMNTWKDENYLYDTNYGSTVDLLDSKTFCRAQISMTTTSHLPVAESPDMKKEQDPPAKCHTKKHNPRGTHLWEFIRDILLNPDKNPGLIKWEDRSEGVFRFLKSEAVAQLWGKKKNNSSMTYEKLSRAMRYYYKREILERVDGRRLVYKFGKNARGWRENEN
In a few lines: as §1

The target in another assay is SPI1 (Homo sapiens, UniProt P17947 1-270). In a few lines:
as §1

The target in a further assay is SPIB (Homo sapiens, UniProt Q01892 1-262). In a few lines: as §1
Chain of SPIB (Q01892 whole entry): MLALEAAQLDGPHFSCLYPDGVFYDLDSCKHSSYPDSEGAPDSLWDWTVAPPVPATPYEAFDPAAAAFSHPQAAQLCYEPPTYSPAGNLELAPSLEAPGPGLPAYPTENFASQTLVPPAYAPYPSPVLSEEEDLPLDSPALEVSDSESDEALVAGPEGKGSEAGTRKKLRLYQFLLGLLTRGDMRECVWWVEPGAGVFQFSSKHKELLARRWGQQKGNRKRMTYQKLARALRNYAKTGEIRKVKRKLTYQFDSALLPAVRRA
In a further assay the target is T6, ELK3 (Homo sapiens, UniProt P41970 1-407).
T6 sequence: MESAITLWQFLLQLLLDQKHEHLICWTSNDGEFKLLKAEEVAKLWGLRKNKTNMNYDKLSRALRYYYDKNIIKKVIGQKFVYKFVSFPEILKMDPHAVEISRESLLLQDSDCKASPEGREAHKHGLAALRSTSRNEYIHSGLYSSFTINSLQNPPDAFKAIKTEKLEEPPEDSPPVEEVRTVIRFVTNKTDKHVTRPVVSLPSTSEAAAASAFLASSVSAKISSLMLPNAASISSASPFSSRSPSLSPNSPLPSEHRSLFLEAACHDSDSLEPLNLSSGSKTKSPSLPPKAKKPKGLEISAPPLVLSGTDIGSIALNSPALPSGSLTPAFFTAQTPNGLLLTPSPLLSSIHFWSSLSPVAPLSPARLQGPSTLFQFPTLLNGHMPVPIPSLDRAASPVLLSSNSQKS
In a few lines:
as §1

As for TGGCTA, the binding signal was 1.15 fold enrichment (6-mer frequency, TF over GST control) with FLI1; 1.23 fold enrichment (6-mer frequency, TF over GST control) with ELK1; 1.24 fold enrichment (6-mer frequency, TF over GST control) in the assay with GABPA; 1.17 fold enrichment (6-mer frequency, TF over GST control) with ERG; 1.22 fold enrichment (6-mer frequency, TF over GST control) with ELF1; 1.19 fold enrichment (6-mer frequency, TF over GST control) with EHF. Besides, the binding signal in the assay with SPI1 was 1.2 fold enrichment (6-mer frequency, TF over GST control); in the assay with SPIB, 1.31 fold enrichment (6-mer frequency, TF over GST control); with ELK3, 1.14 fold enrichment (6-mer frequency, TF over GST control).

Regarding GCCTTG, the binding signal is 1.34 fold enrichment (6-mer frequency, TF over GST control) in the assay with FLI1; 1.27 fold enrichment (6-mer frequency, TF over GST control) with ELK1; 1.33 fold enrichment (6-mer frequency, TF over GST control) in the assay with GABPA; 1.26 fold enrichment (6-mer frequency, TF over GST control) with ERG; 1.29 fold enrichment (6-mer frequency, TF over GST control) in the assay with ELF1; 1.24 fold enrichment (6-mer frequency, TF over GST control) with EHF. Moreover, the binding signal was 1.25 fold enrichment (6-mer frequency, TF over GST control) with SPI1; 1.23 fold enrichment (6-mer frequency, TF over GST control) with SPIB; 1.18 fold enrichment (6-mer frequency, TF over GST control) with ELK3.

In the case of ACTCCG, the binding signal with FLI1 is 1.48 fold enrichment (6-mer frequency, TF over GST control); in the assay with ELK1 it was 1.5 fold enrichment (6-mer frequency, TF over GST control); with GABPA, 1.58 fold enrichment (6-mer frequency, TF over GST control); with ERG, 1.43 fold enrichment (6-mer frequency, TF over GST control); with ELF1, 1.48 fold enrichment (6-mer frequency, TF over GST control); with EHF, 1.42 fold enrichment (6-mer frequency, TF over GST control). In addition, the binding signal in the assay with SPI1 is 1.45 fold enrichment (6-mer frequency, TF over GST control); with SPIB it was 1.44 fold enrichment (6-mer frequency, TF over GST control); with ELK3, 1.56 fold enrichment (6-mer frequency, TF over GST control).

On to AAAGTA, for which the binding signal in the assay with FLI1 was 1.14 fold enrichment (6-mer frequency, TF over GST control); with ELK1, 1.1 fold enrichment (6-mer frequency, TF over GST control); with GABPA it was 1.17 fold enrichment (6-mer frequency, TF over GST control); with ERG, 1.13 fold enrichment (6-mer frequency, TF over GST control); with ELF1 it was 1.13 fold enrichment (6-mer frequency, TF over GST control); with EHF, 1.15 fold enrichment (6-mer frequency, TF over GST control). Further, the binding signal was 1.1 fold enrichment (6-mer frequency, TF over GST control) with SPI1; 1.18 fold enrichment (6-mer frequency, TF over GST control) in the assay with SPIB; 1.24 fold enrichment (6-mer frequency, TF over GST control) in the assay with ELK3.

With GCCTCG, the binding signal in the assay with FLI1 was 1.41 fold enrichment (6-mer frequency, TF over GST control); with ELK1, 1.26 fold enrichment (6-mer frequency, TF over GST control); with GABPA, 1.34 fold enrichment (6-mer frequency, TF over GST control); with ERG it was 1.45 fold enrichment (6-mer frequency, TF over GST control); with ELF1, 1.42 fold enrichment (6-mer frequency, TF over GST control); with EHF it was 1.3 fold enrichment (6-mer frequency, TF over GST control). The binding signal is 1.21 fold enrichment (6-mer frequency, TF over GST control) in the assay with SPI1; 1.19 fold enrichment (6-mer frequency, TF over GST control) in the assay with SPIB; 1.26 fold enrichment (6-mer frequency, TF over GST control) in the assay with ELK3.

Take ACGACT: the binding signal with FLI1 is 1.27 fold enrichment (6-mer frequency, TF over GST control); with ELK1 it was 1.28 fold enrichment (6-mer frequency, TF over GST control); with GABPA, 1.36 fold enrichment (6-mer frequency, TF over GST control); with ERG, 1.24 fold enrichment (6-mer frequency, TF over GST control); with ELF1 it was 1.19 fold enrichment (6-mer frequency, TF over GST control); with EHF, 1.17 fold enrichment (6-mer frequency, TF over GST control). Moreover, the binding signal was 1.27 fold enrichment (6-mer frequency, TF over GST control) with SPI1; 1.17 fold enrichment (6-mer frequency, TF over GST control) with SPIB; 1.24 fold enrichment (6-mer frequency, TF over GST control) with ELK3.

In the case of TAAAAG, the binding signal in the assay with FLI1 was 1.12 fold enrichment (6-mer frequency, TF over GST control); in the assay with ELK1, 1.18 fold enrichment (6-mer frequency, TF over GST control); in the assay with GABPA, 1.24 fold enrichment (6-mer frequency, TF over GST control); with ERG, 1.1 fold enrichment (6-mer frequency, TF over GST control); with ELF1, 1.12 fold enrichment (6-mer frequency, TF over GST control); with EHF it was 1.16 fold enrichment (6-mer frequency, TF over GST control). For the same sequence, the binding signal with SPI1 was 1.31 fold enrichment (6-mer frequency, TF over GST control); in the assay with SPIB, 1.18 fold enrichment (6-mer frequency, TF over GST control); with ELK3, 1.15 fold enrichment (6-mer frequency, TF over GST control).

CTCTTT: the binding signal with FLI1 is 1.37 fold enrichment (6-mer frequency, TF over GST control); in the assay with ELK1, 1.33 fold enrichment (6-mer frequency, TF over GST control); with GABPA, 1.39 fold enrichment (6-mer frequency, TF over GST control); with ERG, 1.43 fold enrichment (6-mer frequency, TF over GST control); with ELF1, 1.53 fold enrichment (6-mer frequency, TF over GST control); with EHF, 1.55 fold enrichment (6-mer frequency, TF over GST control). Besides, the binding signal with SPI1 is 2.23 fold enrichment (6-mer frequency, TF over GST control); in the assay with SPIB, 1.42 fold enrichment (6-mer frequency, TF over GST control); with ELK3 it was 1.66 fold enrichment (6-mer frequency, TF over GST control).
